# Reference: the supplement of paper PMC9135407
# Where “and” joins values, the source holds several entries; their conditions need not be identical. Identical values can stand only once. Counter-ions that a name gives are not always drawn. The campaign covered roughly 5,800 compounds. About 620 (11%) showed activity. Many of the other results were omitted from the sample, so actives are more common in it than they were. A number with no mark means an inactive call.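 The calls were made as follows: active = score above a cut-off or among the top three wells of a plate; in these data no inactive exceeds 0.85.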
# Test system: primary human hepatic stellate cells (donor 1)
# Test: scaled lipid accumulation score (0 = DMSO-like, 1 = nortriptyline-like); higher = stronger HSC inactivation (lipid re-accumulation), active = hit call of the paper
# Details: 48 h
# [1] = library stock concentration: 3.33 mM
# [2] = library stock concentration: 1 mM
# [3] = library stock concentration: 10 mM
# [4] = library stock concentration: 80 uM
# [5] = library stock concentration: 400 uM
# [6] = library stock concentration: 2 mM
structure (smiles),measurement,setting,value
Cc1cncc2cccc(S(=O)(=O)N3CCCN(C(=O)CN)C[C@@H]3C)c12 [Rho Kinase Inhibitor IV],scaled lipid accumulation score,[1],≤ 0
C=CCN(C)CCCCCCOc1ccc(C(=O)c2ccc(Br)cc2)c(F)c1,scaled lipid accumulation score,[2],0.116
CCCCC/C=C\C/C=C\CCCCCCCC(=O)OCC(COC(=O)CCCCCCCCCCCCCCC)OC(=O)CCCCCCC/C=C\CCCCCCCC (racemic) [1-Palmitoyl-2-oleoyl-3-linoleoyl-rac-glycerol],scaled lipid accumulation score,[2],0.03
OC1C[C@@H]2[C@@H](CC[C@@H](O)CCc3ccccc3)[C@H](O)C[C@@H]2O1 (some centres not stated) [Latanoprost Lactol],scaled lipid accumulation score,[2],0.027
COc1cc2ncnc(Nc3cccc(Cl)c3)c2cc1OC [AG-1478 (Tyrphostin AG-1478)] [listing 1 of 2 here],scaled lipid accumulation score,[3],1.07 (active)
COc1cc2ncnc(Nc3ccc(Oc4ccccc4)cc3)c2cc1OC [Src Kinase Inhibitor I],scaled lipid accumulation score,[1],≤ 0
COc1cc2ncnc(Nc3ccc(Oc4ccccc4)cc3)c2cc1OC,scaled lipid accumulation score,[3],0.029
COc1cc2ncnc(Nc3cccc(Cl)c3)c2cc1OC,scaled lipid accumulation score,[4],≤ -0.016
same,scaled lipid accumulation score,[5],≤ -0.016
same,scaled lipid accumulation score,[6],≤ -0.016
same,scaled lipid accumulation score,[1],≤ 0
same,scaled lipid accumulation score,[3],0.749
same,scaled lipid accumulation score,library stock concentration: 14.2 mM,0.452
"COc1cc2ncnc(Nc3cccc(O)c3)c2cc1OC [WHI-P180, Hydrochloride]",scaled lipid accumulation score,[1],≤ 0
COc1cc2ncnc(Nc3cccc(Cl)c3)c2cc1OC [Tyrphostin AG 1478],scaled lipid accumulation score,[3],0.882 (active)
COc1cc2ncnc(Nc3ccc(Cl)cc3Cl)c2cc1OC [Ste11 MAPKKK Activation Inhibitor],scaled lipid accumulation score,[1],≤ 0
COc1cc2ncnc(Nc3cccc(Cl)c3)c2cc1OC [AG-1478 (Tyrphostin AG-1478)] [listing 2 of 2 here],scaled lipid accumulation score,[1],≤ 0
CCCCCCCCCCCCCCCCOC[C@H](COP(=O)([O-])OCC[N+](C)(C)C)SC(C)=O [2-thio-PAF],scaled lipid accumulation score,[2],≤ 0
CN1C(=O)C(c2c[nH]c3ccccc23)=C(c2c[nH]c3ccccc23)C1=O [Bisindolylmaleimide V],scaled lipid accumulation score,[2],≤ 0
same,scaled lipid accumulation score,[1],≤ 0
C[C@H]1[C@H](C)CC[C@]2(C(=O)O[C@@H]3O[C@H](CO[C@@H]4O[C@H](CO)[C@@H](O[C@@H]5O[C@H](C)[C@H](O)[C@@H](O)[C@H]5O)[C@H](O)[C@H]4O)[C@@H](O)[C@H](O)[C@H]3O)CC[C@]3(C)C(=CC[C@@H]4[C@@]5(C)C[C@@H](O)[C@H](O)[C@@](C)(CO)[C@@H]5CC[C@]43C)[C@H]12 [Asiaticoside],scaled lipid accumulation score,,≤ 0
Cn1c(Nc2ccc(C(F)(F)F)cc2)nc2cc(Oc3ccnc(-c4ncc(C(F)(F)F)[nH]4)c3)ccc21,scaled lipid accumulation score,[4],≤ -0.001
same,scaled lipid accumulation score,[5],≤ -0.003
same,scaled lipid accumulation score,[6],0.037
same,scaled lipid accumulation score,[1],0.031
same,scaled lipid accumulation score,[3],0.077 and 0.031
O=C1Cc2c([nH]c3ccc(Br)cc23)-c2ncccc2N1 [1-Azakenpaullone],scaled lipid accumulation score,[1],0.405
same,scaled lipid accumulation score,[3],0.808
CCCCCCCCCCCCCCCCOCC(COP(=O)([O-])OCC[N+](C)(C)C)OC (configuration not stated) [1-Hexadecyl-2-methylglycero-3 PC],scaled lipid accumulation score,[2],0.043
COc1cc(C[C@@H](CO)[C@H](CO)Cc2ccc(O)c(OC)c2)ccc1O,scaled lipid accumulation score,[3],0.022
NC[C@@H]1O[C@H](c2ccccc2)Cc2c1ccc(O)c2O,scaled lipid accumulation score,[3],≤ 0
NC[C@H]1c(c2C[C@@H]([C@]3(C4)CC(CC45)CC(C5)C3)O1)ccc(O)c2O.Cl,scaled lipid accumulation score,[3],1.19 (active)
NC[C@@H]1O[C@H](C23CC4CC(CC(C4)C2)C3)Cc2c1ccc(O)c2O,scaled lipid accumulation score,[3],0.438
COc1ccc(C2CC(=O)c3c(O)cc(OC4OC(COC5OC(C)C(O)C(O)C5O)C(O)C(O)C4O)cc3O2)cc1OC (configuration not stated) [Methyl-Hesperidin],scaled lipid accumulation score,[1],≤ 0
same,scaled lipid accumulation score,[3],≤ 0
CCCCC/C=C\C/C=C\C/C=C\C/C=C\CCCC(=O)OC(COCCCCCCCCCCCCCCCC)COP(=O)([O-])OCC[N+](C)(C)C (configuration not stated) [Arachidonoyl PAF C-16],scaled lipid accumulation score,[2],≤ 0
CC1CCN(CCCC(=O)c2ccc(F)cc2)CC1,scaled lipid accumulation score,[3],≤ 0
CC1CCN(CCCC(=O)c2ccc(F)cc2)CC1 [Melperone hydrochloride],scaled lipid accumulation score,[3],0.058
"Cl.O[Si](CCCN1CCCCC1)(c1ccc(F)cc1)C1CCCCC1 (configuration not stated) [Hexahydro-sila-difenidol hydrochloride, p-fluoro analog]",scaled lipid accumulation score,[3],0.956 (active)
O=C(c1ccc(F)cc1)C1CCN(CCCCc2ccccc2)CC1 [4-(4-Fluorobenzoyl)-1-(4-phenylbutyl)-piperidine oxalate],scaled lipid accumulation score,[3],0.378
CC1CCN(CCCC(=O)c2ccc(F)cc2)CC1 [Metylperon],scaled lipid accumulation score,[3],≤ 0
C[C@H]1[C@H](C)CC[C@]2(C(=O)O)CC[C@]3(C)C(=CC[C@@H]4[C@@]5(C)CC[C@H](O)C(C)(C)[C@@H]5CC[C@]43C)[C@H]12 [Ursolic acid],scaled lipid accumulation score,,0.053
C[C@H]1[C@H](C)CC[C@]2(C(=O)O)CC[C@]3(C)C(=CC[C@@H]4[C@@]5(C)CC[C@H](O)C(C)(C)[C@@H]5CC[C@]43C)[C@H]12 [Ursolic Acid],scaled lipid accumulation score,[1],0.013
same,scaled lipid accumulation score,[3],≤ 0
O=C1CC2(CCCC2)CC(=O)N1CCNCC1COc2ccccc2O1 (configuration not stated),scaled lipid accumulation score,[3],≤ 0 and 0.017
CCCCC1C(=O)CCC2C(CC=CCCCC(=O)O)C(=O)CC12 (configuration not stated) [Bicyclo Prostaglandin E2],scaled lipid accumulation score,[2],≤ 0
C=C(NC(=O)C(=C)NC(=O)c1csc(C2=N[C@@H]3c4csc(n4)[C@H]4NC(=O)c5csc(n5)[C@H]([C@](C)(O)[C@@H](C)O)NC(=O)[C@H]5CSC(=N5)/C(=C/C)NC(=O)[C@H]([C@@H](C)O)NC(=O)c5csc(n5)[C@]3(CC2)NC(=O)[C@H](C)NC(=O)C(=C)NC(=O)[C@H](C)NC(=O)[C@H]([C@@H](C)CC)N[C@@H]2C=Cc3c([C@H](C)O)cc(nc3[C@H]2O)C(=O)O[C@@H]4C)n1)C(N)=O [Thiostrepton],scaled lipid accumulation score,,1.19 (active)
